# CYP2C19 act: cytochrome P450 2C19 (human) activation; P33261; recombinant CYP2C19, luciferin-H EGE luminescence; stronger effect = higher value; 0 = fully inhibited enzyme, 1 = untreated enzyme; activation factor at 5 µM; 96,000 tested, under 10 active;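 active = activation factor of at least 2 at 5 µM in the primary screen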;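 note: 0 = wells with 2.5 mM tranylcypromine and 1 = vehicle-only wells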
# Target sequence (P33261 whole entry, looked up): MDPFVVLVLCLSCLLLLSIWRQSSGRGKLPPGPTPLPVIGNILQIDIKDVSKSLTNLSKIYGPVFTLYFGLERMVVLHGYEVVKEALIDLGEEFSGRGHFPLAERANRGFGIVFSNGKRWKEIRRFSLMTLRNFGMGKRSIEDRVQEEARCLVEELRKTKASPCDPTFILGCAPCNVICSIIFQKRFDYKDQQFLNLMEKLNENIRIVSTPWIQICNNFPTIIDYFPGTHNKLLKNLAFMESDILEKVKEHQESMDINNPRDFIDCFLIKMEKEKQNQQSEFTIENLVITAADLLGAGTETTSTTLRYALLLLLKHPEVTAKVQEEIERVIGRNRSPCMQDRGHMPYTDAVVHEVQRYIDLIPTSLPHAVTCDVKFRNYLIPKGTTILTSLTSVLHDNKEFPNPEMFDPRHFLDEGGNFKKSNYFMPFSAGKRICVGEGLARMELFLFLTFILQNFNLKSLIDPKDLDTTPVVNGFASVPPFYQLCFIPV
# CYP2C9 activ: CYP2C9 (human) activation. recombinant CYP2C9, luciferin-H conversion, luminescence; stronger effect = higher value; factor 1 = untreated enzyme, 0 = blocked. activation factor at 5 µM. 1.4% of 96,000 active;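 active = activation factor of 2 or more for CYP2C9 at a 5 µM dose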;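 note: 0 = sulfaphenazole-blocked wells and 1 = vehicle-only wells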
# CYP2C19 inh: inhibitors of human CYP2C19; inhibition, % at 5 µM; P33261; 21% of 96,000 active; CYP2C19 Supersomes, luciferin-H EGE luminescence, 30 min;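 active = CYP2C19 inhibition above a set limit at 5 µM in the primary screen, cut at about 50% in these data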;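 note: plate controls were negative control wells for no effect and 2.5 mM tranylcypromine positive control for full effect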
# CYP2C9 inhib: human CYP2C9 inhibition | CYP2C9 Supersomes, luciferin-H conversion, luminescence | inhibition, % at 5 µM | 20% of 96,000 active | AID 777;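 active = blocking of liver enzyme CYP2C9 beyond about 50% at 5 µM, limit read from the data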
# * hit, by the source's call. A selection: hits, their analogues and other compounds. The true share with any hit is near 31%.
SMILES,CYP2C19 act,CYP2C9 activ,CYP2C19 inh,CYP2C9 inhib
CC(C)(C)OC(=O)N[C@@H](Cc1c[nH]c2ccccc12)c1nnc(SCC(N)=O)o1,0.8,0.7,22.8,28.0
CCOc1ccc(C(=O)NCC(=O)OC2CCOC2=O)cc1OCC (stereo not drawn),1,1.1,-1.0,-6.9
COc1ccc(OC)c(NC(=O)C2C3C=CC(C3)C2C(=O)NCc2ccccn2)c1 (stereo not drawn),0.7,0.9,28.8,14.2
CN1/C(=C\C(=O)COC(=O)Cn2nnc(-c3ccccc3)n2)C(C)(C)c2ccccc21,0.9,0.3,12.5,73.7*
CC1CC(=O)N(CC(=O)Nc2ccc3c(c2)OCO3)c2ccccc2S1 (stereo not drawn),0.6,0.7,43.5,28.1
C=CCN1C(=O)CSc2ccc(C(=O)N3CCC(C)CC3)cc21,0.8,1.1,16.5,-11.1
O=P(OC1CCCCC1)(OC1CCCCC1)C(O)c1ccccc1 (stereo not drawn),0.4,0.4,64.6*,55.4*
Cc1cc2nc(NC3=NCN(Cc4ccc5c(c4)OCO5)CN3)nc(C)c2cc1C,0.9,0.9,9.1,6.0
O=C1Nc2ccccc2C12OCCS2 (stereo not drawn),0.8,1.2,16.9,-15.6
COc1ccccc1Cc1nc(-c2ccc(Br)o2)no1,0.1,0.7,90.0*,32.2
CC(NC(=O)C1CCC1)c1ccccc1 (stereo not drawn),0.8,1,17.4,2.7
CCCOc1ccccc1C1CC(=O)NC(C)=C1C(=O)OCC(C)C (stereo not drawn),0.4,1.1,56.3*,-6.1
O=C1NCCCC2c3c(cc(Br)c(O)c3Br)OC12N1CCCCC1 (stereo not drawn),0,0.6,97.4*,44.5
Cc1cccc2cc(C#N)c(NCCNS(=O)(=O)c3ccc4c(c3)OCCO4)nc12,0.5,0.4,53.1*,56.9*
CN(c1ccccc1C(=O)N1CCc2ccccc2C1)S(C)(=O)=O,0.1,0.2,93.2*,83.5*
COc1cc(NC(=O)c2nnn(Cc3ccc(SC)cc3)c2N)cc(OC)c1,0.9,0.9,7.3,13.4
CCN1C/C(=C\c2cccc(C)c2)c2nc3ccccc3c(C(=O)O)c2C1,0.9,0.9,5.5,5.0
O=C(Nc1nnc(C2CCCC2)s1)C1CCC1,0.7,0.4,33.3,55.7*
O=C(CC1(O)C(=O)N(CCc2ccccc2)c2ccccc21)c1ccco1 (stereo not drawn),0.3,0.3,70.8*,74.0*
CCN1CCN(C(=O)c2ccc(Cl)c(S(=O)(=O)N3CCOCC3)c2)CC1,0.9,0.7,9.7,28.3
CC(C)C1N=C2c3ccccc3N=C(SCC#N)N2C1=O (stereo not drawn),1,1,-2.5,-4.3
OC(CN1CCOCC1)CN(c1ccccc1)c1ccccc1 (stereo not drawn),0.3,0.4,69.5*,64.9*
O=[N+]([O-])c1ccccc1/C=C/C=N/n1c(-c2ccc(Cl)cc2)n[nH]c1=S,0.9,0.4,8.3,57.5*
N=C1C(c2nc3ccccc3c(=O)[nH]2)=C(O)CN1CCO,1,1,4.6,-1.5
O=C(CSc1nnc(Cc2cccs2)n1-c1ccccc1)NCc1ccc2c(c1)OCO2,0.8,0.4,19.6,59.0*
SMILES,CYP2C19 act,CYP2C9 activ,CYP2C19 inh,CYP2C9 inhib
C=C(C)CSc1nnc(-c2cc(OC)c(OC)c(OC)c2)n1N,0.8,0.7,21.6,28.0
CC(=O)C(=[N+]=[N-])C(=O)NCc1ccccc1,0.8,1.1,23.1,-5.4
Cc1ccc(S(=O)(=O)N2CCN(C(=O)C3=COCCO3)CC2)cc1C,0,1,97.1*,2.7
N#C/C(=C\c1c(N2CCC(C(N)=O)CC2)nc2ccccn2c1=O)S(=O)(=O)c1ccccc1,0.7,0.2,25.7,78.8*
Cc1nc(Nc2ccncc2)c2oc3ccccc3c2n1,0.9,1.1,6.9,-5.0
CCCCn1nc2cc(C(=O)N(CC)c3ccc(OC)cc3)ccc2c1OCC,0.5,0.3,51.9*,74.9*
N#Cc1ccc(-c2nnnn2-c2ccc3c(c2)OCO3)cc1,0.4,0.7,60.6*,26.8
COc1ccc(CNC(=O)COc2ccc([N+](=O)[O-])cc2)cc1,0.7,0.7,28.2,29.1
Cc1ccc(NS(=O)(=O)c2ccc(CCC(=O)O)cc2)cc1,0.9,0.9,13.0,5.0
c1coc(C2Nc3ccccc3-c3nc4ccccc4n32)c1 (stereo not drawn),0.2,0.1,79.8*,91.2*
N#CCCCSc1nnnn1-c1cccc(Cl)c1,0.2,1.1,80.3*,-12.8
COC(=O)C(NC(C)=O)(Nc1nc2ccc(C)cc2s1)C(F)(F)F (stereo not drawn),0.3,0.2,74.8*,78.3*
CCOc1ccc(NC(=O)CSc2nnc(C34CC5CC(CC(C5)C3)C4)n2C)cc1,0.8,0.6,23.2,43.0
O=C(O)CCC(=O)N1CCc2cc(S(=O)(=O)N(CCc3ccccc3)Cc3ccccc3)ccc21,1,0.9,0.2,11.5
COc1cccc(/C=N/NC(=O)c2c(-c3ccccc3)noc2C)c1,0.5,0.3,50.4*,67.0*
CN1CCN(C(=O)c2ccc(C(C)(C)C)cc2)CC1,1,1.1,-3.7,-14.7
CC1CCN(C(=O)Cn2c(=O)n(Cc3ccc4c(c3)OCO4)c(=O)c3ccccc32)CC1,0.8,0.5,22.1,53.6*
O=C(CNC(=O)c1cnccn1)Nc1ccc(F)c(F)c1F,0.5,0.9,46.3,5.5
Cc1nonc1OC(C)CNc1ccc([N+](=O)[O-])cc1 (stereo not drawn),0,0.4,97.8*,62.7*
Nc1nc(N2CCN(C/C=C/c3ccccc3)CC2)nc2ccccc12,0.5,0.3,51.3*,70.3*
O=C(OCC(=O)N1CCc2ccccc21)c1ccccc1,0.8,0.9,24.8,6.1
Cc1ccc(NCc2nnc(SC(C)C(=O)N/N=C/c3ccc(C)o3)n2-c2ccccc2)cc1 (stereo not drawn),0.7,0.9,28.8,9.3
CCN(CC)S(=O)(=O)c1cccc(-c2nnc(SCC(=O)c3cc(C)n(C)c3C)o2)c1,0.8,0.7,20.3,34.1
CC(C)Oc1nnnn1-c1ccccc1,0.6,0.4,38.9,63.1*
Cc1noc(/C=C/c2ccco2)c1S(=O)(=O)N1CCC(C(=O)N(C)Cc2ccccc2)CC1,0.6,0.2,35.8,76.2*
SMILES,CYP2C19 act,CYP2C9 activ,CYP2C19 inh,CYP2C9 inhib
O=C(CSc1nc2ccccc2c(=O)n1Cc1ccccc1)NCc1ccco1,0.9,1,9.4,0.0
CSCC[C@H](NC(=O)C1CCN(S(=O)(=O)c2ccc(C)cc2)CC1)C(=O)NCc1ccco1,1.1,1,-5.9,-1.2
Cc1ccc(S(=O)(=O)Cn2nnnc2C(C(C)C)N2CCSCC2)cc1 (stereo not drawn),0.8,0.3,23.9,68.6*
CCOC(=O)C1=C(N)Oc2cc(O)ccc2C1c1cccnc1 (stereo not drawn),0.1,0.1,89.2*,90.5*
CN1/C(=N\O)c2cccc3cccc1c23,0.3,1.8,70.3*,-77.1
CCC(=O)c1ccccc1OCCCn1cncn1,0.1,0.7,89.9*,30.8

# Screening data: PubChem, Sanford-Burnham Center for Chemical Genomics
